Bioassay records as filed in PubChem BioAssay.
A selection: hits, their analogues and other compounds. The true share with any hit is near 2.4%.
D2 antag: HTS Assay for Allosteric Antagonists of the Human D2 Dopamine Receptor: Primary Screen for Antagonists | HEK293 TREx D2 cells, calcium flux, dopamine EC80 | AID 485344, 2010 | 340,000 tested, 2% active | D(2) dopamine receptor (Homo sapiens), P14416 | inhibition, % at 10 µM; in the data active = inhibition above about 30%; inactive = below that, where a call was filed
Target sequence (P14416 whole entry, looked up): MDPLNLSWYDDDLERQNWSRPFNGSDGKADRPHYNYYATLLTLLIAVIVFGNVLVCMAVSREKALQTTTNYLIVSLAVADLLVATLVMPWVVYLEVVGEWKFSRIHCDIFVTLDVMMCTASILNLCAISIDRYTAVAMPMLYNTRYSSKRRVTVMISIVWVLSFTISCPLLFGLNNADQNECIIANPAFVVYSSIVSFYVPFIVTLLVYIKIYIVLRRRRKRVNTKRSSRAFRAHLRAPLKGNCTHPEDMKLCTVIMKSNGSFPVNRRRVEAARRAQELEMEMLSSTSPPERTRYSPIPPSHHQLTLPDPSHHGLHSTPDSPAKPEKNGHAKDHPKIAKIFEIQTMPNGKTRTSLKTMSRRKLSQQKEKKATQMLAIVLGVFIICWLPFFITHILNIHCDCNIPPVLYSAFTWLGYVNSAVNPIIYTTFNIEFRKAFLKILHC
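Tetracycline-induced HEK293 TREx cells expressing D2 receptor forced-coupled to calcium signalling, loaded with no-wash calcium dye. Compounds added and calcium flux read 180 s, then dopamine added at EC80 and read a further 180 s.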
D2 ag-1: Beta-Arrestin HTS for Positive Allosteric Modulators of the Human D2 Dopamine Receptor: Agonists | 360,000 tested, 0.084% active | AID 624465, 2012 | DiscoveRx PathHunter D2 beta-arrestin, luminescence, 90 min; 100% = 57 uM dopamine signal | D(2) dopamine receptor (Homo sapiens), P14416 | activation, % (no concentration beside the values); in the data active = activation above about 40%
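Agonist mode: compounds alone added to overnight-plated D2 PathHunter cells for 90 min at 37 C, with 57 uM final dopamine (EC100) defining full response. Beta-arrestin recruitment detected by chemiluminescent reagent, read after 1 h at ambient temperature.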
D2 PAM-1: HTS Assay for Positive Allosteric Modulators of the Human D2 Dopamine Receptor: Primary Screen for Potentiators. D(2) dopamine receptor (Homo sapiens), P14416. HEK293 T-REx D2, calcium flux, EC20 dopamine potentiation. potentiation, % at 10 µM. 340,000 tested, 0.34% active;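 active = potentiation over 3 SD above the plate norm, cut at about 30% in these data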
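Calcium flux readout, no-wash dye, 1 read/s. Inducible HEK293 Trex D2 line, overnight 30 C. Compound alone 180 s (agonist flags), then EC20 dopamine, another 180 s to score potentiation.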
D2 ag-2: HTS Assay for Allosteric Agonists of the Human D2 Dopamine Receptor: Primary Screen for Agonists; D(2) dopamine receptor (Homo sapiens), P14416; HEK293 T-REx D2 cells, calcium flux agonist mode; activation, % at 2 µM; 340,000 tested, 0.53% active; AID 485358, 2010;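 active = activation over 3 SD above normal in the single-dose calcium agonist read, cut at about 30% in these data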
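Tetracycline-induced HEK293 T-REx cells with force-coupled D2 receptor, plated overnight at 30 C, loaded with no-wash calcium dye. After a 10 s baseline, compound was pin-added and calcium flux read kinetically for 180 s; calcium rises flagged agonists.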
D2 PAM-2: Beta-Arrestin HTS for Positive Allosteric Modulators of the Human D2 Dopamine Receptor: Potentiators | AID 624464, 2012 | 360,000 tested, 0.23% active | potentiation, % (test concentration not listed) | DiscoveRx D2 beta-arrestin cells, luminescence, 90 min; 100% = 57 uM dopamine signal; in the data active = potentiation above about 50%
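PathHunter D2 cells, attached overnight at 37 deg C, received compound in DMSO plus dopamine at EC20 (50 nM final) for 90 min at 37 deg C. Beta-arrestin recruitment was read as luminescence after 1 h with detection reagent at ambient temperature.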
A number is an active result; - = inactive; ? = inconclusive; . = no result given.

SMILES	D2 antag	D2 ag-1	D2 PAM-1	D2 ag-2	D2 PAM-2
[S-]C(=Nc1ccc(Cl)cc1)N[n+]1ccccc1	61.9	-	-	-	-
CC(=O)c1ccc2noc(-c3ccccc3)c2c1	-	?	-	-	?
CCOC(=O)C1CCN(C(=O)Cc2c(F)cccc2Cl)CC1	31	-	-	-	-
O=C(Nc1cccs1)Nc1cccnc1Cl	37	-	-	-	-
COc1ccccc1/C=C/CN1CCCC(CO)(CCc2ccccc2)C1 (centres undefined)	71.4	-	-	-	-
O=C(CN1CCN(c2ccccn2)CC1)Nc1cccc(C(F)(F)F)c1	48.2	-	-	-	-
Cc1ccc(OCC(=O)Nc2c(C(=O)c3ccc(Cl)cc3)oc3ccccc23)cc1C	.	.	-	-	.
OCc1nc2ccccc2n1CC(O)Cn1ccc2ccccc21 (centres undefined)	-	-	31.7	-	-
O=C(Nc1ccc(OC(F)(F)F)cc1)C1CC(=O)N(Cc2ccco2)C1 (centres undefined)	47	-	-	-	-
Cc1cc(NC(=O)CS(=O)(=O)c2ccc(Cl)cc2)no1	-	-	44.5	-	-
Cc1ccccc1C(=O)O/N=C(\N)c1ccccc1	-	?	-	-	-
CCOc1ccccc1C(=O)Nc1c(C(=O)Nc2ccc(F)cc2)oc2ccccc12	.	.	-	-	.
COc1ccc(S(=O)(=O)N(C)C)cc1NC(=O)Cc1cccs1	34	-	-	-	-
O=C(CNCc1ccco1)Nc1ccc(Oc2ccccc2)cc1	-	-	-	-	-
COc1ccc(-n2nc(C(=O)NCC(=O)N3CCCC(C)C3)c3ccccc3c2=O)cc1Cl (centres undefined)	-	-	31.5	-	-
COc1ccc(C(=O)c2cn(CC(=O)Nc3cc(C)ccc3C)c3nc(C)ccc3c2=O)cc1	.	.	-	.	.
Cc1ccc(C)c(N2CCN(C(=O)C3CCN(c4nc(-c5ccc(C(C)C)cc5)no4)CC3)CC2)c1	.	.	-	-	.
CN(C)c1ccc(S(=O)(=O)NCC(=O)NCCOc2ccccc2F)cc1[N+](=O)[O-]	-	-	-	-	-
COc1ccccc1N1CCN(C(=O)CSc2nnnn2C2CC2)CC1	-	-	-	-	-
COc1ccccc1C(=O)NNC(=O)c1ccc2ccccc2c1	-	-	-	-	66.9
Cc1ccc(NC(=O)N(C2=NCC(C)S2)c2ccccc2)cc1 (centres undefined)	.	-	.	.	-
CC(C)(C)c1ccc(NC(=O)CSc2n[nH]c(=O)n2-c2cccnc2)cc1	-	-	-	-	-
CCOC(=O)N1CCC(NC(=O)Cc2ccccc2)CC1	-	-	-	-	-
Cc1ccc(NC(=O)CSc2cn(CC(=O)N3CCOCC3)c3ccccc23)cc1Cl	.	.	-	-	.
COc1cc(NC(=O)c2noc(C)c2[N+](=O)[O-])c(OC)cc1Cl	-	44.6	-	-	-
SMILES	D2 antag	D2 ag-1	D2 PAM-1	D2 ag-2	D2 PAM-2
O=C1C2CCCCN2C(=O)N1CCCCN1CCN(c2cccc(C(F)(F)F)c2)CC1 (centres undefined)	.	-	.	.	-
O=C(c1ccc2c(c1)N(Cc1ccc(Cl)cc1)C(=O)c1ccccc1S2(=O)=O)N1CCCC1	.	.	-	-	.
O=C(COC(=O)COc1ccccc1)Nc1ccc(Br)cc1F	.	-	.	.	-
Cc1ccc(C)c(S(=O)(=O)N2CCN(C(=O)CCNS(=O)(=O)c3ccc(C)c(C)c3)CC2)c1	-	-	32.4	-	-
CCCNC(=O)CS(=O)(=O)Cc1nc(-c2ccccc2C)oc1C	40	-	-	-	-
O=C(NCCC(=O)N1CCC2(CC1)NCCc1[nH]cnc12)c1ccc(Br)cc1	32	-	-	-	-
OCC1(CCc2ccccc2)CCCN(CCCc2ccccc2)C1 (centres undefined)	76	-	-	-	-
CCc1ccc(CNC(=O)c2cnc3sc(N(CC)CC)nn3c2=O)cc1	.	.	-	-	.
